# Measured values published in PubChem BioAssay (NCATS).
# Inconclusive results are not listed. Entries that show only a call come without a potency. Active and inactive are the calls of the source. Unless noted, calls follow the shape of the dose curve; as a rule, active = well fitted curve in the direction sought with a large enough effect; inconclusive = small, poorly fitted or top-dose-only effect, or another doubt; inactive = no such curve, though single readings can be large; an effect the other way counts as inactive or inconclusive.
# Legend:
# [1] = qHTS for small molecule inhibitors of Yes1 kinase: Counter Assay (AID 686950);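 also: no kinase present so only ADP-Glo detection of a fixed ADP amount is tested; luminescence from ADP-Glo reporting ADP in a fixed ATP and ADP mixture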
# In short: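 Enzyme-free detection counter-screen: compounds preincubated 20 min in buffer, then 0.08 mM ATP plus 0.02 mM ADP added for 60 min at room temperature; ADP-Glo luminescence. Buffer 50 mM Tris pH 7.5, 10 mM MgCl2, 150 mM NaCl; normalized to ATP+ADP and ATP-only controls.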
# [2] = qHTS Assay for Identifying Gametocytocidal Compounds (AID 743244); also: potency is read from the fitted curve at half-maximal effect;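 as to max response: actives lower the fluorescent signal which means gametocytes are killed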; details: P. falciparum 3D7 stage III-V gametocytes, alamarBlue, 72 h; max response: stronger effect = lower value
# In short: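 Late gametocytes (III–V), P. falciparum 3D7; 72 h drug, then 24 h alamarBlue; resazurin reduction read by fluorescence.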
# [3] = qHTS profiling for inhibitors of Plasmodium falciparum (DD2) proliferation (AID 743323; call rule not given here); details: lower = more inhibition; at 28.7 µM (top of the series)
# In short: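 Parasite proliferation measured via DNA-dye fluorescence, as uninfected erythrocytes lack DNA. Cultures at 0.3% parasitemia and 2.5% hematocrit incubated 72 h with compound; signal scaled between vehicle and 0.29 uM artemisinin wells.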
# [4] = target: Tyrosine-protein kinase Yes (Homo sapiens) (UniProt P07947); test: qHTS for small molecule inhibitors of Yes1 kinase: Primary Screen (AID 686947); also: nearly all actives have a fitted effect of over 60% in size; also: potency is read from the fitted curve at half-maximal effect
# Chain of Tyrosine-protein kinase Yes (Homo sapiens) (P07947 whole entry, looked up): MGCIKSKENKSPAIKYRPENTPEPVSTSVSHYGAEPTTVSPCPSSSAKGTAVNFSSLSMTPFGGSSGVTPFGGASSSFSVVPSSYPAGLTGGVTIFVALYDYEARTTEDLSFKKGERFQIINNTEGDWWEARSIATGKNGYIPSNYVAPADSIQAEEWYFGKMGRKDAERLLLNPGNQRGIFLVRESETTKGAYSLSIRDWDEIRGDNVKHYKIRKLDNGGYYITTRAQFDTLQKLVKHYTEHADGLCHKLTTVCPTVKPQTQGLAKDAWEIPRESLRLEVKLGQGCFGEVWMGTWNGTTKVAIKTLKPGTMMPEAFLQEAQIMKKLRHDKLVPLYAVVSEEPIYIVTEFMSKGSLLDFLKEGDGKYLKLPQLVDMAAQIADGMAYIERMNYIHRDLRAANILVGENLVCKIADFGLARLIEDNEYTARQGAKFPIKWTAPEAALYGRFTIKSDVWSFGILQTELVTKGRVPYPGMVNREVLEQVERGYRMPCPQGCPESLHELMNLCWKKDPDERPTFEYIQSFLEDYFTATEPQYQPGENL
# In short: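 ADP-Glo luminescence readout; final 4 nM Yes1, 0.1 mM ATP, 0.3 mg/mL poly(E4Y), Tris pH 7.5, MgCl2, DTT, Brij-35. 20 min compound preincubation, 60 min reaction at RT. Normalized to DMSO wells with and without enzyme.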
# [5] = qHTS profiling for inhibitors of Plasmodium falciparum (3D7) proliferation (AID 743322);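 also: infected erythrocytes exposed to compound for 72 h before lysis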; details: P. falciparum 3D7 proliferation; at 28.7 µM (top of the series)
# In short: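 Erythrocytes infected with P. falciparum (0.3% parasitemia, 2.5% hematocrit) incubated with compounds 72 h at 37 C, 5% CO2. Lysis with saponin/Triton buffer containing SYBR Green I, overnight at room temperature in the dark; DNA fluorescence (485/535 nm) normalised to 0.29 uM artemisinin and DMSO.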
smiles,measurement,setting,value
Cc1ccc(F)c(NC(=O)Nc2ccc(-c3cccc4[nH]nc(N)c34)cc2)c1,outcome,[1],inactive
same,max response,[2],19.5% (inactive)
COc1cc(N2CCC(N3CCN(C)CC3)CC2)ccc1Nc1ncc(Cl)c(Nc2ccccc2S(=O)(=O)C(C)C)n1,outcome,[1],inactive
same,Potency,[2],4.69 µM (active)
same,"activity, percent of control",[3],0.218%
N#Cc1ccc(NC(=O)Nc2ccccc2Br)c2n[nH]nc12,outcome,[1],inactive
same,max response,[2],26.2% (inactive)
CC(C)(C)c1cc(C(=O)O)c(NC(=O)Nc2ccc3[nH]ncc3c2)s1,Potency,[4],inactive
same,outcome,[1],inactive
same,max response,[2],39.1% (inactive)
CC(C)(C(=O)NCC(F)(F)C(F)(F)F)C(=O)N[C@@H]1C(=O)Nc2ccccc2-c2ccccc21,Potency,[4],inactive
same,outcome,[1],inactive
same,max response,[2],8.7% (inactive)
CN1CCN(CCOc2cc(OC3CCOCC3)c3c(Nc4c(Cl)ccc5c4OCO5)ncnc3c2)CC1,outcome,[1],inactive
same,Potency,[2],18.7 µM (active)
O=C(O)CCC1CCC(c2cc(F)ccc2F)(S(=O)(=O)c2ccc(Cl)cc2)CC1 (centres undefined),Potency,[4],inactive
same,outcome,[1],inactive
same,max response,[2],-21% (inactive)
NC(CO)(CO)CCc1ccc(Sc2cccc(OCc3ccccc3)c2)cc1Cl,outcome,[1],inactive
CC(C)(C)C(=O)Oc1ccc2c(c1)nc(NC(=O)c1cccc([N+](=O)[O-])c1)n2CCCO,outcome,[1],inactive
same,max response,[2],2.9% (inactive)
CO[C@H]1C=CC=C(C)C(=O)NC2=CC(=O)C(NCCN(C)C)=C(C[C@@H](C)C[C@H](OC)[C@@H](O)[C@@H](C)C=C(C)[C@@H]1OC(N)=O)C2=O,Potency,[4],inactive
same,outcome,[1],inactive
same,remaining parasite growth % (stronger effect = lower value),[5],-0.553%
same,"activity, percent of control",[3],-0.115%
O=C(N[C@@H](c1ccccc1)[C@@H]1CCCCN1)c1cccc(C(F)(F)F)c1Cl,Potency,[4],inactive
same,outcome,[1],inactive
same,Potency,[2],18.7 µM (active)
COc1ncc(-c2ccc3nccc(-c4ccnnc4)c3c2)cc1NS(=O)(=O)c1ccc(F)cc1F,outcome,[1],inactive
same,Potency,[2],0.935 µM (active)
c1ccc2c(-c3cnn4cc(-c5ccc(N6CCNCC6)cc5)cnc34)ccnc2c1,Potency,[4],0.137 µM (active)
same,outcome,[1],inactive
same,Potency,[2],3.72 µM (active)
CC(C)(C)COc1ccc(-n2cc(C(=O)O)cn2)cc1C#N,Potency,[4],inactive
same,outcome,[1],inactive
same,max response,[2],54.6% (inactive)
CCOC(CN1C(=O)[C@](CC(=O)Nc2ccc(C)cc2)(NC(=O)Nc2ccc(C)cc2)c2ccccc21)OCC,Potency,[4],inactive
same,outcome,[1],inactive
same,remaining parasite growth % (stronger effect = lower value),[5],4.05%
CN(C)Cc1ccc(-c2nc3cccc4c3n2CCNC4=O)cc1,Potency,[4],13.7 µM (active)
same,outcome,[1],inactive
same,max response,[2],13% (inactive)
CC(=O)Nc1ccc([C@H](C)C(=O)Nc2ncc(C(C)C)s2)cc1,outcome,[1],inactive
same,max response,[2],12.4% (inactive)
CC(C)C(=O)Nc1ncc(-c2cc(C(F)F)nn2-c2c(Cl)cccc2Cl)s1,Potency,[4],27.4 µM (active)
same,outcome,[1],inactive
same,max response,[2],17% (inactive)
O=C(Nc1cc(Cl)cc2c1[nH]c1cnccc12)c1cccnc1,Potency,[4],inactive
same,outcome,[1],inactive
same,max response,[2],1.52% (inactive)
O=C1C(Cl)=C(NCCN2CCOCC2)C(=O)c2ncccc21,Potency,[4],6.88 µM (active)
same,outcome,[1],inactive
same,max response,[2],-156% (inactive)
CO[C@@H](C(=O)N1Cc2[nH]nc(NC(=O)c3ccc(N4CCN(C)CC4)cc3)c2C1)c1ccccc1,outcome,[1],inactive
O=c1cc(CN2CCOCC2)occ1OCCCCCSc1ccnc2cc(C(F)(F)F)ccc12,Potency,[4],inactive
same,outcome,[1],inactive
same,max response,[2],18.6% (inactive)
CS(=O)c1ccc(-c2nc(-c3ccc(F)cc3)c(-c3ccncc3)[nH]2)cc1 (centres undefined),outcome,[1],inactive
same,max response,[2],1.2% (inactive)
